The structures appear in SMILES notation. Where “and” joins values, the source holds several entries; their conditions need not be identical. Equal values may be shown once. Results filed as inconclusive are left out. Entries that show only a call come without a potency. Some compounds were tested as several samples or in several runs, with calls that do not always agree. Calls of active or inactive are those of the source. Calls come from the whole dose curve; as a rule, active = well fitted cell-killing curve with a large enough effect in the repeat runs; inconclusive = weak or mixed curves, or effect the other way; inactive = no such curve, though single readings can be large or run the other way.

The values below come from PubChem BioAssay (Tox21).
Potency is the fitted concentration of half-maximal effect.

The test is described as follows: qHTS assay to identify small molecule agonists of the RXR signaling pathway - cell viability counter screen (AID 1159529). Note: nearly all actives have a fitted effect of over 50% in size. Particulars: RXR-alpha-bla HEK293T viability, CellTiter-Glo, 16 h; series mostly up to 76.8 µM. An excerpt: National Center for Advancing Translational Sciences [NCATS]
NIH Chemical Genomics Center [NCGC]
U.S. Environmental Protection Agency [EPA]
National Institutes of Environmental Health Sciences [NIEHS]
National Toxicology Program [NTP]
U.S. Food and Drug Administration [FDA]
The Retinoid X receptor (RXR), a nuclear hormone receptor expressed in liver, spleen, placenta, epidermis, central nervous system. These receptors are able to form homo and heterodimers with other nuclear receptors and due to this heterodimerizing ability, RXR functions as master regulators producing diverse physiological effects. Three subtypes of RXR exist; alpha, beta and gamma. Retinoid X receptor alpha (RXR-alpha) has potential roles in metabolic signaling pathways, skin alopecia, dermal cysts, cardiac development, insulin sensitization etc. Therefore screening environmental chemicals on RXR-alpha signaling can be used for the studies focused on such therapeutic applications. For quantification of RXR-alpha ligands signaling, GeneBLAzer RXR alpha-UAS-bla HEK 293T (Life Technologies, Carlsbad, CA) cells containing a beta-lactamase reporter-gene under control of Retinoid X receptor-alpha response element were used to screen Tox21 10K library. The cytotoxicity of the Tox21 compound library against the RXR-alpha HEK 293T cell line was tested in parallel by measuring cell viability using CellTiter-Glo assay (Promega Corporation, Madison, WI) in the same wells.
Tox21 Assay Protocol Summary:
RXR-alpha HEK 293T cells were dispensed at 2,000 cells/6 uL of assay medium containing 2% charcoal-stripped FBS using a Multidrop Combi (ThermoFisher Scientific, Waltham, MA) dispenser. The assay was performed in black wall/clear-bottom 1536-well plates (Greiner Bio-One North America Inc. Monroe, NC). Tetraoctyl ammonium bromide was used as a positive control in the cytotoxicity screen. After the assay plates were incubated at 37 C and 5% CO2 for 5 hr, 23 nL of compounds dissolved in DMSO, positive control or DMSO only were transferred to the assay plate by a Pintool station (Kalypsys, San Diego, CA). The assay plates were incubated at 37 C and 5% CO2 for 16 hr. One uL of LiveBLAzer B/G FRET substrate (Life Technologies) was added using a Flying Reagent Dispenser (FRD) (Aurora Discovery, San Diego, CA) and the plates were incubated at room temperature for 2 hr. Fluorescence intensity (405 nm excitation, 460/530 nm emission) was measured using an Envision plate reader (PerkinElmer, Shelton, CT). For cytotoxicity, 4 uL/well of CellTiter-Glo reagent was added into the assay plates using an FRD. After 30 min incubation at room temperature, the luminescence intensity was measured using a ViewLux plate reader (PerkinElmer).
(In general: qHTS replaces the single test concentration by a dilution series.)
For the compound `Cc1ccc(C(=O)c2cc(O)c(O)c([N+](=O)[O-])c2)cc1`, the Potency entry was “inactive”.
To `O=C1c2cccc(O)c2C(=O)c2c(O)cccc21` belongs “inactive”; to `O=C(c1ccccc1)c1ccc(O)cc1O`, 25 µM (active) and inactive.
The result for `CCCCNS(=O)(=O)c1ccccc1` reads “inactive”.
The result for `c1cc(N(CC2CO2)CC2CO2)ccc1OCC1CO1` (stereo not given) reads “inactive”.
Take `C[C@]12CC[C@H]3[C@@H](CCC4=CC(=O)CC[C@@]43C)[C@@H]1CC[C@@H]2C(=O)CO`: the Potency entry is “inactive”.
As for `COC(=O)CCC(=O)OC`, the Potency result was “inactive”.
To `Cc1c(OCC(F)(F)F)ccnc1CS(=O)c1nc2ccccc2[nH]1` (stereo not given) belongs “inactive”; to `O=C(c1ccc(OCCN2CCCCC2)cc1)c1c(-c2ccc(O)cc2)sc2cc(O)ccc12`, 27.5 µM (active) and 23.9 µM (active); to `CCCCC(CC)COCC1CO1` (stereo not given), “inactive”.
The result for `C#C[C@]1(O)CC[C@H]2[C@@H]3CCC4=Cc5oncc5C[C@]4(C)[C@H]3CC[C@@]21C` reads 21.9 µM (active).
To `Nc1ccc(Cl)cc1Cl` belongs “inactive”; to `Nc1ncnc2nc[nH]c12`, “inactive”; to `Cc1ccc2c(n1)Oc1ccc(C(C)C(=O)OCC(=O)N(C)C)cc1C2` (stereo not given), “inactive”.
As to `CCCCC(CC)COC(=O)c1ccc(N(C)C)cc1` (stereo not given), the Potency result was “inactive”.
To `COC(=O)C1=C(C)NC(C)=C(C(=O)OCCN(C)Cc2ccccc2)C1c1cccc([N+](=O)[O-])c1` (stereo not given) belongs 24.4 µM (active).
To `S=C(NC1CCCCC1)NC1CCCCC1` belongs “inactive”; to `CC(=O)CC/C=C(\C)CCC=C(C)C`, “inactive”; to `O=C1OC2(c3cc(Br)c(O)c(Br)c3Oc3c2cc(Br)c(O)c3Br)c2c(Cl)c(Cl)c(Cl)c(Cl)c21`, “inactive”.
The result for `O=CCCCC=O` reads “inactive”; that for `CCCCOCCOCCOCCO`, “inactive”; that for `Nc1ccc(Nc2ccccc2)cc1`, “inactive”.
As for `O=C=Nc1ccc(Cc2ccc(N=C=O)cc2)cc1`, the Potency result is “inactive”.
Regarding `CCOCCOCCO`, the Potency entry was “inactive”.
As to `CC(C)(C)NC(=O)[C@H]1CC[C@H]2[C@@H]3CC[C@H]4NC(=O)C=C[C@]4(C)[C@H]3CC[C@]12C`, the Potency result is “inactive”.
`NNc1ccc(C(=O)O)cc1`: the Potency result is “inactive”.
For `CCC(C)(O)CCCC(C)C` (stereo not given), the Potency result is “inactive”.
For the compound `CCC(C)CO` (stereo not given), the Potency entry was “inactive”.
Take `Cc1[nH]c(=O)c(C#N)cc1-c1ccncc1`: the Potency entry is “inactive”.
Regarding `OC[C@H]1O[C@@H]2O[C@H]3[C@H](O)[C@@H](O)[C@@H](O[C@H]4[C@H](O)[C@@H](O)[C@@H](O[C@H]5[C@H](O)[C@@H](O)[C@@H](O[C@H]6[C@H](O)[C@@H](O)[C@@H](O[C@H]7[C@H](O)[C@@H](O)[C@@H](O[C@H]8[C@H](O)[C@@H](O)[C@@H](O[C@H]1[C@H](O)[C@H]2O)O[C@@H]8CO)O[C@@H]7CO)O[C@@H]6CO)O[C@@H]5CO)O[C@@H]4CO)O[C@@H]3CO`, the Potency was 21.9 µM (active) and inactive.
Regarding `CCCCC/C=C/C=C/C=O`, the Potency entry is “inactive”.
To `CCCCOCCOCCO` belongs “inactive”; to `COC(=O)Nc1nc2ccc(S(=O)c3ccccc3)cc2[nH]1` (stereo not given), “inactive”; to `CN(C)C(=N)N=C(N)N`, “inactive”.
For the compound `CCCC(=O)O`, the Potency result was “inactive”.
`c1ccc2c(c1)c1cccc3ccc4cccc2c4c31`: the Potency result was “inactive”.
The result for `CC(C)Oc1ccc2c(=O)c(-c3ccccc3)coc2c1` reads “inactive”; that for `c1ccc2sc(SSN3CCOCC3)nc2c1`, “inactive”; that for `O=S(=O)(O)c1ccc(O)cc1`, “inactive”.
To `CN(C)c1nc(N(C)C)nc(N(C)C)n1` belongs “inactive”.
